# Bioassay records from PubChem BioAssay.
# Hits are enriched below; roughly 10% of the tested compounds scored in any of these assays.
# GPT2 inhibitor: inhibitors of human GPT2 alanine aminotransferase; Q8TD30; Recombinant GPT2, coupled pyruvate oxidase/HRP Amplex Red fluorescence; Potency, µM (doses to about 57.7 µM), inactives show top-dose activity change, negative = inhibition, hits mostly inhibitors; hit rate 0.25% among 100,000; AID 1671188; also: nearly all actives have a fitted effect of over 60% in size
#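 GPT2 10ng/uL, a-KG 250uM, L-Ala 2mM, HEPES pH7.5 + 0.0001% Tween; 30 min RT. Then Amplex mix (PO/HRP/ThPP), 30 min RT dark, fluorescence. AOA 50uM used as positive control.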
# HEK cytotox: kills HEK 293 cells | hit rate 6.6% among 94,000 | HEK 293 viability, ATP luminescence (CellTiter-Glo), 48-72 h | Potency, µM (doses to about 115 µM), without a hit: top-dose activity change, negative = cytotoxicity, actives largely listed as inhibitors; also: nearly all actives have a fitted effect of over 60% in size
#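 ATP-coupled CellTiter-Glo luminescence served as viability read-out, recorded 10 min after reagent addition at room temperature. HEK 293 cells, 250 cells/well, had been incubated with pintool-transferred compound for 48 or 72 hr at 37 degree Celsius.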
# hNpr1 antagonist: blocks ANP-stimulated signaling of human Npr1 receptor. AID 1347048. P16066. HEK293 hNpr1 GloSensor cGMP, ANP-stimulated luminescence. Potency, µM (highest dose often 46.3 µM), without a hit: at the highest dose activity change, negative = inhibition, actives largely listed as inhibitors. hit rate 1.6% among 76,000; calls by dose curve; also: nearly all actives have a fitted effect of over 60% in size
#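 HEK293 cells stably expressing human Npr1 and cGMP GloSensor pGS-40F, loaded 2 h with 2% GloSensor reagent, given compound 30 min at room temperature. Luminescence read before and 20 min after 0.1 nM hNppA.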
# Luciferase inh: blocks purified firefly luciferase enzyme activity. P08659. purified P. pyralis luciferase, luminescence, biochemical. Potency, µM (titrated, usually from 115 µM), usual class: inhibitors. hit rate 2.5% among 76,000; also: nearly all actives have a fitted effect of over 65% in size
# Target sequence (P08659 whole entry, looked up): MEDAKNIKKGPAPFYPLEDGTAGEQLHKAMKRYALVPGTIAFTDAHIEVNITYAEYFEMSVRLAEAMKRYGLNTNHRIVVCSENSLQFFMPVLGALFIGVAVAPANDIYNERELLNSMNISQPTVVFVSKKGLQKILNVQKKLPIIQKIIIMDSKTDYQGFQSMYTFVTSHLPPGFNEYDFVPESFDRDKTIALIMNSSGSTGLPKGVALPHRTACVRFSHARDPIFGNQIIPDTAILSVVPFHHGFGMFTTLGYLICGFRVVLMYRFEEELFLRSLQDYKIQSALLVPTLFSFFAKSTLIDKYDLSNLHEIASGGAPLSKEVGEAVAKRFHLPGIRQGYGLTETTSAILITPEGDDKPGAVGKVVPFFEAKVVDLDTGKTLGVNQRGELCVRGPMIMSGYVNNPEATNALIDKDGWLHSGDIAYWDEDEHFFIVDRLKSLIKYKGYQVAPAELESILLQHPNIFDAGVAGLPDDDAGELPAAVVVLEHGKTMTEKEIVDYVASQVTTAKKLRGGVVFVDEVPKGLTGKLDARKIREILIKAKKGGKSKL
#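 Luminescence read by CCD imager after adding enzyme (10nM final) to wells holding compound, titrated in qHTS. Substrates 10uM each D-luciferin and ATP; buffer 50mM Tris acetate pH 7.5, 10mM Mg acetate, Tween-20, BSA.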
# 3T3 cytotox: cytotoxic compounds in NIH 3T3 cells; NIH 3T3 viability, CellTiter-Glo ATP luminescence, 48-72 h; Potency, µM (highest dose often 96.7 µM), for the others: at the highest dose activity change, negative = cytotoxicity, most hits filed as inhibitors; hit rate 4.3% among 94,000; AID 1345082; also: nearly all actives have a fitted effect of over 55% in size
#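 Mouse fibroblast NIH 3T3 cells, 400 per well, received compound via pintool and were incubated for 48 or 72 hr prior to CellTiter-Glo ATP luminescence measurement.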
# Starred values were filed as active, the others as inactive; i = inactive; ? = inconclusive; / = no result shown; [ ] = another dose, or the depositor's remark. Unless noted, calls follow the shape of the dose curve; as a rule, active = well fitted curve in the direction sought with a large enough effect; inconclusive = small, poorly fitted or top-dose-only effect, or another doubt; inactive = no such curve, though single readings can be large; an effect the other way counts as inactive or inconclusive. % is scaled to controls: 0 for no effect and ±100 for the full control effect; potency is read from the fitted curve at half-maximal effect.
SMILES,GPT2 inhibitor,HEK cytotox,hNpr1 antagonist,Luciferase inh,3T3 cytotox
COc1ccc(Cn2c3c(c(=O)n2Cc2ccccc2)CCN(C(=O)C2CCOCC2)C3)cc1,-10%,i,4%,i,25µM*
CN(Cc1ccccc1C(F)(F)F)C(=O)c1ccccc1Cl,i,?,0%[70.6 µM],i,-30%[138 µM]
O=C(NCCC1=CCCCC1)c1cc2n(n1)CC(c1ccc3c(c1)OCO3)OC2 (centres undefined),i,71µM*,?,i,?
CC(C)C(=O)N1CCN(c2nccc(Nc3ccccc3Cl)n2)CC1,i,40µM*,/,/,?
O=C1Nc2ccc(-c3cccc(C(F)(F)F)c3)cc2C(=O)N2CCN(C(=O)c3ccccc3)C[C@H]12,-1%,20µM*,?,?,?
COCCOc1ccc2c(n1)CCN(C(=O)c1ccc(C(C)C)cc1)C2,-9%,?,-7%,16µM*,?
Clc1ccc(C2Cn3nnc(-c4noc(C5CC5)n4)c3CO2)cc1 (centres undefined),i,?,-12%,i,?
Cc1nc(CCC(=O)NCc2cc(Cl)cc3c(C)c(-c4ccccc4)[nH]c23)n[nH]1,0%,?,-1%,32µM*,?
COCCN1CCOc2nc(-c3cccc(OC(F)(F)F)c3)ncc2C1=O,-19%[88.5 µM],?,-24%[70.6 µM],16µM*,?
CN(C)c1ccc(CN2CCCC3(C2)C(=NC2CCCCC2)NC(=O)N3c2cccnc2)cc1 (centres undefined),i,?,/,/,-16%
O=C(Nc1cccc(F)c1)N1CCCC(c2nn[nH]n2)C1 (centres undefined),-9%,i,-2%,i,-1%
O=C(NCCc1ccccc1)c1ccc2nnc(-c3ccc(OC(F)(F)F)cc3)n2c1,i,?,/,/,?
CCC(=O)N1CCC(CC)(N2CCN(S(=O)(=O)c3cccc(C(F)(F)F)c3)CC2)C1 (centres undefined),i,?,1%,i,?
O=C1NC2(CCN(C(=O)Cc3ccccc3)C2)OCc2ccccc21 (centres undefined),i,100µM*,14%[70.6 µM],i,-29%[138 µM]
COc1cccc(C(=O)N2CCC3(C2)C(=O)N(CCc2ccccc2)c2ccccc23)c1 (centres undefined),1%,45µM*,-11%,i,?
Cc1ccc(NC(=O)c2nc3sccn3c2-c2ccncc2)cc1,-3%[88.5 µM],112µM*,/,/,?
COCCC(=O)NC[C@@H]1C=C(C)[C@H](CC(=O)N(C)Cc2cccnc2)C[C@H]1C(C)C,-3%[88.5 µM],-15%[172 µM],-4%[70.6 µM],56µM*,0%[174 µM]
CN(Cc1cnc2ccccn12)C(=O)c1cc(COc2ccc(F)cc2F)on1,i,?,?,i,?
COCC(=O)N(C)Cc1ccc(F)cc1,i,-15%[230 µM],6%[70.6 µM],i,-12%[174 µM]
Cn1c(C(=O)N2CCc3c(n(Cc4cccnc4)n(-c4ccccc4)c3=O)C2)cc2ccccc21,-19%,1%,3%,i,28µM*
Cn1ccc2c(C(=O)NCc3cccnc3)nc(-c3ccccc3)cc21,-5%[88.5 µM],?,?,i,?
O=C(NCc1ccccc1)C1CCN(C(=O)c2ncn3c2COC(c2ccc(F)cc2)C3)CC1 (centres undefined),i,7%,5%,?,i
CN1CCCC2(C1)CN(C)c1ccc(C(=O)NCC3CCCCC3)cc12 (centres undefined),i,112µM*,4%[70.6 µM],i,89µM*
O=C([C@@H]1CNC[C@H](C(=O)N2CCc3ncccc3C2)C1)N1CCCC1,-7%,i,2%,i,i
NS(=O)(=O)c1cc2c(cc1Cl)NC=NS2(=O)=O,3%,/,/,/,/
SMILES,GPT2 inhibitor,HEK cytotox,hNpr1 antagonist,Luciferase inh,3T3 cytotox
O=C(c1cc(-c2ccccc2)n[nH]1)N1CCc2c(nc(-c3ccccc3)[nH]c2=O)C1,-3%,?,-5%,?,?
COc1cccc(NC(=O)c2cnc3c(c2)N(C(=O)Cc2ccccc2OC)CCC3)c1,-20%[88.5 µM],100µM*,-2%[70.6 µM],?,-23%[138 µM]
CC(=O)NC1(C)CCN(Cc2ccc(-c3cccc(C(F)(F)F)c3)cc2)C1 (centres undefined),i,50µM*,-15%[70.6 µM],63µM*,45µM*
COC(=O)c1ccc2nc(C[C@@H]3C[C@@H](C(C)C)[C@H](CNS(=O)(=O)c4ccccc4)C=C3C)[nH]c2c1,-10%,28µM*,-6%,i,32µM*
COC(=O)C1CCN(C(=O)CC[C@H]2CNC(=O)[C@@H]3[C@@H](CCN3Cc3ccc(O)cc3)N2C)CC1,-2%,i,2%,i,i
O=C(N1CCN(C/C=C/c2ccccc2)CC1)C12CNCC1CNC2 (centres undefined),2%,?,-6%,i,?
O=C(NC1CC1)C1c2ccccc2C(=O)N(C2CCCCC2)C12CCCCC2 (centres undefined),i,32µM*,-6%,i,?
COc1ncccc1-c1cnc2[nH]cc(CC(=O)NC3CC3)c2c1,-3%[88.5 µM],?,-25%[70.6 µM],i,25µM*
COc1ccc(-c2ccc(C(=O)NC3CC3)cc2)nn1,/,89µM*,/,/,?
O=C(c1ccccn1)N1CCCC(CN2CCCC2)CC1 (centres undefined),1%,i,-1%,i,i
CCn1c(C2CCN(C(=O)CC34CC5CC(CC(C5)C3)C4)CC2)n[nH]c1=O,4%,-5%,7%,i,0%
c1ccc(CCCCn2ccnc2-c2cc3n(n2)CCCNC3)cc1,-1%,-29%,0%,i,?
CN(Cc1ccco1)C(=O)c1ccc(-c2ccc(N3CCCCCC3)nc2)cc1,i,40µM*,?,?,?
CCOc1cccc2c1OC[C@@H]1CN(CCOC)C(=O)CCN(C(=O)c3ccccc3)[C@H]21,/,-18%,/,/,?
Cc1cnc(-c2ccncc2)n1CCC1CCN(C(=O)C(C)Oc2ccccc2)CC1 (centres undefined),i,45µM*,/,/,?
O=C(NCc1cccs1)c1ccc2nnc(C3CC3)n2c1,i,-12%[172 µM],/,/,-28%[138 µM]
Cc1ccc(NC(=O)c2ccc3c(c2)N(C)C2CCCCCN2C3=O)cc1C (centres undefined),2%,45µM*,?,?,?
CN1C[C@@H](NS(=O)(=O)Cc2ccccc2)C[C@H]1c1nc(-c2ccc3c(c2)OCO3)no1,-3%,-26%,-11%,i,-31%
CNC(=O)c1ccc2c(c1)NC(C)(CNc1ccccc1)CO2 (centres undefined),i,?,-4%[70.6 µM],i,-24%[138 µM]
